This is a sample that favours compounds with a hit; in the whole collection about 7.9% have one here.
Lassa entry inh = blocks Lassa virus binding to or entry into cells | Lassa virus pseudotype entry inhibition, cell reporter | Potency, µM (doses to about 37.9 µM), inactives show at the highest dose activity change, negative = inhibition, hits mostly inhibitors | actives 1.2% (n = 300,000); calls by dose curve; tested in HEK293 cells; further: potency means the concentration at half of the fitted maximal effect; nearly all actives have a fitted effect of over 50% in size
FMDV antiviral = blocks foot and mouth disease virus; actives 1.2% (n = 410,000); AID 1159524; FMDV antiviral cell-based qHTS; Potency, µM (series often up to 57.9 µM), for inactives: top-dose activity change, negative = inhibition, most hits filed as inhibitors; calls by dose curve; tested in HEK293T cells; further: read-out not given here; potency means the concentration at half of the fitted maximal effect; nearly all actives have a fitted effect of over 45% in size
HCV inh = HCV inhibition | Huh7.5.1 HCVcc-Cre infection, luciferase reporter, 44 h | actives 3.4% (n = 340,000) | Potency, µM (highest dose often 41.8 µM), without a hit: at the highest dose activity change, negative = inhibition, usual class: inhibitors; active means well fitted inhibition curve with a large enough effect; inconclusive means small, poorly fitted or top-dose-only effect, or another doubt; inactive means no such curve, though single readings can be large or run the other way; further: potency means the concentration at half of the fitted maximal effect
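Whole-lifecycle infectious HCVcc-Cre system; cells 1,000/well, compound then virus (~0.5 moi) added 4 h after plating, 44 h culture. Luciferase read 15 sec following 15 min substrate incubation, room temp.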
HCMV antiviral = human cytomegalovirus inhibition | HFF cells, HCMV-luciferase reporter, 72 h; active compounds read low | AID 1259415 | activity change, negative = inhibition, % at 57.5 µM | actives 4.5% (n = 410,000); in the data active means activity change below about -60%; inconclusive means no clear call, values can overlap the other calls; inactive means above about -39%
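HFF cells seeded 16 h at 37C, treated with compounds, infected with luciferase-reporter HCMV at MOI 1 PFU/cell; luciferase read at 72 h post infection, normalized to buffer-only and Salinomycin controls.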
Marburg entry inh = blocks Marburg virus binding to or entry into cells. Marburg virus pseudotyped entry inhibition, cell reporter. Potency, µM (highest dose often 37.8 µM), without a hit: at the top dose activity change, negative = inhibition, usual class: inhibitors. actives 1.8% (n = 300,000); calls by dose curve; tested in HEK293 cells; further: potency means the concentration at half of the fitted maximal effect
* marks the source's active call; other numbers are inactive results; ? = inconclusive; · = not tested or not shown; + = active, no number; [ ] = dose if it differs, or a comment. On the % scale 0 is the no-effect control and ±100 the full control effect.

SMILES | Lassa entry inh | FMDV antiviral | HCV inh | HCMV antiviral | Marburg entry inh
Cc1ccc2c(c1)c(/C=C/c1cc[n+](C)cc1)c(C)n2C | · | ? | 10µM* | -98* | ·
COc1ccccc1NC(=O)COc1ccc(CO)cc1Cl | 11% | 7% | 10µM* | 44 | 29%
O=C1COc2ccc(-c3cc(-c4ccc(F)cc4)c4c(n3)-c3cc(Cl)ccc3OC4)cc2N1 | 15%[46.1 µM] | -16% | · | -9 | -19%[46.1 µM]
COc1ccc(OC2CCN(S(=O)(=O)c3ccc(F)cc3)CC2)cc1 | ? | -12% | 17% | -18 | ?
Cc1nc(N2CCCCCC2)c2ccccc2n1 | · | -30% | 10µM* | ? | ·
O=C(c1nc2ncccn2n1)N1CCOc2ccc(C(O)C(c3ccccc3)c3ccccc3)cc2C1 (stereo not drawn) | · | -5% | · | · | ·
COc1ccc(C(=O)Nc2nc(-c3ccccn3)cs2)cc1S(=O)(=O)N1CCOCC1 | · | ? | 11µM* | 0 | ·
Cc1ccc(S(=O)(=O)N2CCOCC2)cc1C(=O)Nc1ccc(N2CCCCCC2)cc1 | ? | -13% | 5µM* | -64* | ?
COc1ccc(-c2coc3c(C(=O)Nc4cccnc4)cccc23)c(C)c1 | · | 20µM* | · | ? | ·
COCc1[nH]nc2c1[C@@H](c1sccc1C)C(C#N)=C(N)O2 | · | · | · | · | -12%
Cc1sc2nc(SCC(=O)NCc3ccco3)n(CCc3ccccc3)c(=O)c2c1C | -23% | 0% | 12% | -68* | ?
CC(=O)c1ccccc1OCC(O)CN1CCN(CCN2C(=O)c3cccc4cccc(c34)C2=O)CC1 (stereo not drawn) | ? | 28µM* | 10µM* | -65* | ?
O=C(CCCSc1nnc(SCCCC(=O)c2ccc(F)cc2)s1)c1ccc(F)cc1 | ? | · | 10µM* | -16 | ?
COc1cccc(-c2cc(=O)c3ccccc3o2)c1N | ? | 22%[97.4 µM] | · | · | ?
O=C1NC(=O)N(c2ccc3c(c2)OCO3)C(=O)/C1=C/c1cccs1 | ? | 28µM* | 26% | 99 | ?
OC(c1ccccc1)(c1ccccc1)C1CCN(CCCOc2ccc(F)cc2)CC1 | · | -20% | · | -10 | ·
O=C(Cc1ccccc1)N1CCNCC1 | 8%[46.1 µM] | 8% | 3% | -17 | -7%[46.1 µM]
COc1ccc(-c2ccc(C(=O)N(C)Cc3csc(C)n3)c(N3CCC(N4CCc5ccccc5C4)CC3)n2)cc1 | · | 52% | · | · | ·
CN(C(=O)Cn1cccc1C1=NC(c2ccccc2)CO1)c1ccccc1 (stereo not drawn) | 4% | -10% | -4% | -28 | -7%
O=C(Nc1cccc(Cl)c1)c1cc2c(=O)[nH]c3ccccc3c2s1 | 11%[46.1 µM] | 36% | · | 34 | 4%[46.1 µM]
CC(C)=CCC/C(C)=C/CO | · | 8% | · | · | ·
COc1cc(/C=N/NC(=O)COc2ccc(C)cc2)ccc1OC(=O)c1cccs1 | 9.2µM* | 1% | 29% | -9 | 10%
Cc1nc(-c2cccc(NC(=O)C(C)Oc3ccccc3)c2)cs1 (stereo not drawn) | 8.9µM* | -5% | ? | -36 | -2%
Cc1cccc(C)c1OCc1nc2ccccc2c(=O)n1/N=C/c1c[nH]c2ccccc12 | 2.5µM* | ? | ? | -39 | ?
O=C(CN1C(=O)NC2(CCCC2)C1=O)N1CCN(S(=O)(=O)c2ccccc2[N+](=O)[O-])CC1 | -20% | -7% | 44% | 12 | 6%
SMILES | Lassa entry inh | FMDV antiviral | HCV inh | HCMV antiviral | Marburg entry inh
CCn1ncc(N(C)N)c(Cl)c1=O | 11%[46.1 µM] | 6% | -2% | 0 | 2%
CCOC(=O)c1ccc2c(c1)n(Cc1ccccc1)c(C)[n+]2CC | ? | -16% | -1% | ? | -3%[46.1 µM]
CCn1nc(C(=O)O)c(=O)c2c1CC1=C(C2)OCO1 | · | · | · | · | 5%
Nc1nonc1-n1nnc(C(=O)N/N=C/c2cc(Br)cs2)c1-c1ccccc1 | -19%[46.1 µM] | -22% | -11% | -69* | 5.6µM*
Cc1c(C(=O)Nc2ccc3nc(N4CCOCC4)sc3c2)oc2ccccc12 | · | ? | 11µM* | 0 | ·
CC(=O)Nc1cccc(-c2cc3c(c4c2ccn4C)C2CCC3C2)c1 (stereo not drawn) | 4%[46.1 µM] | · | · | · | ·
O=C1CCC=C1[C@@H](O)CCc1ccccc1 | · | · | · | · | 34%[14.2 µM]
COc1ccccc1C(=O)NNC(=O)c1cccc(O)c1 | · | 6% | 15% | 113 | ·
O=C(O)CC(NC(=O)C1c2ccccc2Oc2ccccc21)c1ccc(Cl)cc1 (stereo not drawn) | · | -17% | 11% | -88* | ·
Cc1onc(-c2c(Cl)cccc2Cl)c1-c1nnc(-c2ccc(Cl)cc2)o1 | ? | ? | 18µM* | -12 | ?
CS(=O)(=O)N1CCc2cc(C(=O)N3CCN(c4cccc(Cl)c4)CC3)ccc21 | -7%[46.1 µM] | -18% | -30% | 4 | ?
Cc1c(C)c2ccc(OCC(=O)N[C@@H](Cc3ccccc3)C(=O)O)cc2oc1=O | · | -1% | 6% | -77* | ·
CN1CC(c2ccccc2)C2(SC(=S)N(Cc3ccco3)C2=O)C12C(=O)Nc1ccccc12 (stereo not drawn) | ? | ? | 7.1µM* | -101* | ?
COc1cc(C(=O)OCCCN2CCCN(CCCOC(=O)c3cc(OC)c(OC)c(OC)c3)CC2)cc(OC)c1OC | ? | -15% | 8.9µM* | 171 | 5.2µM*
O=C1/C(=C\c2ccc(Cl)cc2)CCC1CNc1ccc(Cl)cc1 (stereo not drawn) | -12% | -10% | ? | -17 | -1%
CCOC(=O)C1CCCN(C(=O)c2cccc(S(=O)(=O)N(C)c3c(C)n(C)n(-c4ccccc4)c3=O)c2)C1 (stereo not drawn) | 17% | -8% | 6% | -99* | 19%
Cc1cc(-c2nc3ccccc3o2)c2ccccc2n1 | 6% | -7% | 14µM* | 165 | -16%
COC(=O)c1ccc(Nc2nccc3[nH]c(-c4cccc(C(F)(F)F)c4)cc23)cc1 | · | · | · | 4 | ·
O=c1c2cc(NC(=S)NCCCN3CCC(Cc4ccccc4)CC3)ccc2nc2n1CCCCC2 | ? | -21% | ? | -96* | 7.1µM*
Brc1ccc(-c2nnc3c4ccccc4nc(N4CCOCC4)n23)cc1 | 24% | -10% | 33% | -22 | 18%
CC(=O)NC(c1ccco1)c1cc(Cl)c2ccccc2c1O (stereo not drawn) | · | -16% | · | 4 | ·
CCN(Cc1ccccc1)S(=O)(=O)c1ccc(C(=O)N(CCCN(C)C)c2nc3cc4c(cc3s2)OCO4)cc1 | ? | -5% | ? | -65* | ?
CC(=O)c1cccc(-c2csc3ncnc(Sc4nnnn4C)c23)c1 | · | 35µM* | · | ? | ·

Compound activity: PubChem, National Center for Advancing Translational Sciences (NCATS)
